Laboratory results: PubChem BioAssay (EPA / NIEHS)
Inconclusive results are not listed. The source made the active and inactive calls. Rule for the calls: active = hit-call score of the fitted dose curve at least 0.9, where 1 is the maximum; inconclusive = response in the unintended direction; inactive = score below 0.9.

Experiment: ATG_M_19_TRANS: Attagene TRANS-FACTORIAL HepG2 Assay for M19 Transcription Factor (Internal Marker) (AID 2282974)
Conditions: HepG2 Attagene TRANS-FACTORIAL M19 internal marker reporter
Description: ATG_TRANS is a cell-based, multiplexed-readout assay that uses HepG2, a human liver cell line, with measurements taken at 24 hours after chemical dosing in a 24-well plate.ATG_M_19_TRANS is one of 30 assay component(s) measured or calculated from the ATG_TRANS assay. It is designed to make measurements of mRNA induction, a form of inducible reporter, as detected with fluorescence intensity signals by Reverse transcription polymerase chain reaction (RT-PCR) and Capillary electrophoresis technology.Data from the assay component ATG_M_19_TRANS was analyzed into 1 assay endpoint. This assay endpoint, ATG_M_19_TRANS, was analyzed in the positive analysis fitting direction relative to DMSO as the negative control and baseline of activity. Using a type of inducible reporter, measures of mRNA for gain-of-signal activity can be used to understand the background control at the transcription factor-level as they relate to the gene . Furthermore, this assay endpoint can be referred to as a secondary readout, because this assay has produced multiple assay endpoints where this one serves a background control function. To generalize the intended target to other relatable targets, this assay endpoint is annotated to the background measurement intended target family, where the subfamily is internal marker.
Human liver HepG2 cells are transiently transfected with multiple reporter transcription units (MRTUs) in 6-well plates using FuGene 6 reagent (Roche; 3 ml FuGene/1 mg DNA). The MRTU constructs are regulated by a cis-regulating element (promoter). […] A major difference between the CIS and TRANS system is that in CIS activities of endogenous TFs are measured, whereas the TRANS assay evaluates changes in activities of exogenous, chimeric NR-Gal4 proteins. […] At the end of 24 hour incubation, total RNA was isolated using TriZol reagent (Invitrogen). The isolated RNA is then reverse-transcribed using oligo(dT) primer and Mo-MLV reverse transcriptase (Invitrogen) with DNAse I (Ambion) treatment for 30 min. The one-tenth of the produced cDNA was amplified by PCR using Taq DNA polymerase (Invitrogen) and two reporter sequence-specific primers. The PCR products were fluorescently labeled by primer extension with 6-arboxyfluorescein (6-FAM) 5'-labeled reporter sequence-specific primer (2 min at 95 C, 20 s at 68 C and 10 min at 72 C) and these products were digested with 5U of HpaI (New England Biolabs) for 2h at 37 C. The fragments were purified using Qiaquick PCR columns (Qiagen), analyzed on an ABI 3130xL genetic analyzer (Applied Biosystems) with peak positions identified by using a set of X-rhodamine (ROX)-labeled MapMarker1000 molecular weight standards (BioVentures). The raw capillary electrophoresis data was processed using Attagraph software (Attagene).

SMILES | outcome
COc1ccc(C=O)cc1 | inactive
COc1cc(-c2ccc(N)c(OC)c2)ccc1N | inactive
COc1cc2c(cc1OC)[C@@]13CCN4CC5=CCO[C@H]6CC(=O)N2[C@H]1[C@H]6[C@H]5C[C@H]43 | inactive
C=C(C)C#N | inactive
ClCc1cccnc1 | inactive
C=CC(=O)N(C)C | inactive
CN(C)P(=O)(N(C)C)N(C)C | inactive
NC(=S)Nc1ccccc1 | inactive
O=C(O)C(Cl)(Cl)Cl | inactive
CCOC(=O)Nc1cccc(OC(=O)Nc2ccccc2)c1 | inactive
CCCCCCCCSC(=O)Oc1cc(Cl)nnc1-c1ccccc1 | inactive
Nc1cccc(Cl)c1 | inactive
COC(=O)Cc1ccccc1 | inactive
O=C(O)Cc1ccccc1 | inactive
O=C(Cl)c1ccc(Cl)cc1 | inactive
CN(CCCC(=O)c1cccnc1)N=O | inactive
ClC(Cl)=C(Cl)C(Cl)=C(Cl)Cl | inactive
CCC(=O)C(CC(C)N(C)C)(c1ccccc1)c1ccccc1 (stereo not given) | inactive
CC(=O)c1cc(C(C)(C)C)cc2c1CCC2(C)C | inactive
Cl/C=C\C[N+]12CN3CN(CN(C3)C1)C2 | inactive

SMILES | outcome
COP(=S)(OC)Oc1c(Cl)cc(C)cc1Cl | inactive
C[C@]12CCC(=O)C[C@@H]1CC[C@@H]1[C@@H]2CC[C@]2(C)[C@@H](O)CC[C@@H]12 | inactive
CCCCCCCCc1ccc(O)cc1 | inactive
COc1ccc(C=O)cc1OC | inactive
O=C(O)C(F)(F)C(F)(F)C(F)(F)C(F)(F)C(F)(F)C(F)(F)C(F)(F)C(F)(F)C(F)(F)C(F)(F)F | inactive
CCC(C)(C)c1ccc(O)c(C(C)(C)CC)c1 | inactive
CNC | inactive
Cc1ccccc1C(=O)Nc1cccc(OC(C)C)c1 | inactive
Nc1ccc(-c2ccc(N)c(Cl)c2)cc1Cl | inactive
CCc1ccccc1C | inactive
COS(=O)(=O)c1ccc(C)cc1 | inactive
CN(C)N=O | inactive
CC(C)CCCCCCOC(=O)c1ccccc1C(=O)OCCCCCCC(C)C | inactive
Nc1ncc([N+](=O)[O-])s1 | inactive
CC(C)C1CCC(Cc2ccc(Cl)cc2)C1(O)Cn1cncn1 (stereo not given) | inactive
O=[N+]([O-])c1ccc2c3c(cccc13)CC2 | inactive
CCN1CCC2(CC1)COc1cc3c(cc12)N(C(=O)c1ccc(-c2ccc(-c4nnc(C)o4)cc2C)cc1)CC3 | inactive
CCOP(=S)(OCC)Oc1nc(Cl)c(Cl)cc1Cl | inactive
CC(C)(C)CC(C)(C)c1ccc(O)cc1 | inactive
C=CC#N | inactive
